The structures appear in SMILES notation. This is part of a sample that, as a whole, favours compounds with a hit. Of some 83,000 tested, about 20% had one in any assay.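 Percent growth is the endpoint: 0 to 100 indicates growth inhibition (40 means 60% inhibition), 0 means no net growth, and negative values indicate cell death.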 Activity calls are given as the source filed them. How the source made its calls: active means growth percent below 10; inactive means the rest.

One assay has as its system NCI-H460 lung. Nature of the assay: NCI-60 one-dose screen, 48 h (100 = growth as untreated, 0 = no growth, -100 = all killed). Particulars: 10 µM.
As for `CS(=O)(=O)c1nccc(-c2c(-c3cccc(OCCN4CCOCC4)c3)nc3sccn23)n1`, the growth was 101% (inactive).
With `C=CCSC(CC)(CC)C(=O)NC`, the growth was 103% (inactive).
As to `CCn1c(SC/C(=N/O)c2ccccc2)nnc1-c1ccccc1`, the growth was 102% (inactive).
`CCN(CC)CCOc1ccc2c(c1O)C(=O)c1ccccc1C2=O`: the growth is 84.5% (inactive).
Still for that read-out and setting: then `CS(=O)(=O)c1nccc(-c2c(-c3cccc(O)c3)nc3sccn23)n1`, with 97.4% (inactive).
For `CC(=O)[C@H]1CC[C@]2(C)[C@@H]1CC[C@@H]1[C@@]3(C)CC(CCC#N)(CCC#N)C(=O)C(C)(C)[C@@H]3CC[C@]12C`, the growth was 101% (inactive).
Same read-out and setting: then `COc1cc(-c2nn(-c3cccc(NC(=O)CN4CCOCC4)c3)cc2-c2cccnc2)ccc1Cl`, with 84% (inactive); and `CNS(=O)(=O)Oc1ccc(-c2sc3cc(OS(=O)(=O)NC)ccc3c2C(=O)c2ccc(OCCN3CCCCC3)cc2)cc1`, with 42.4% (inactive).
Consider `Clc1ccc(/C=C2\CCCC3C2=Nc2ccccc2NC3c2ccc(Cl)cc2)cc1` (stereo unspecified), for which the growth is 94.3% (inactive).
As for `CCOS(=O)(=O)c1c(C(C)C)cc(C(C)C)cc1C(C)C`, the growth is 103% (inactive).
Take `COc1cc(/C=C/c2cc(/C=C/c3ccc(O)c(OC)c3)n(C(=O)Nc3ccccc3Cl)n2)ccc1O`: the growth was 7.39% (active).

For a further assay, the system named is HOP-92 NSCLC. The description is as above. The settings on record: 10 µM.
In the case of `CCN1CCN(CCC(=O)Nc2cccc(-n3cc(-c4ccncc4)c(-c4ccc(Cl)c(OC)c4)n3)c2)CC1`, the growth is 6.07% (active).
For the molecule `O=C1/C=C/[C@@H](O)[C@@H]2C[C@@H](O)C[C@H]2/C=C/CCC[C@H](C(F)(F)F)O1`, the growth was -2.27% (active).
On to `CC[C@@H](C(=O)[C@@H](C)[C@@H](O)[C@H](C)[C@@H]1O[C@@H]([C@@H](CC)C(=O)N(CC)CC)CC[C@@H]1C)C1O[C@]2(C=CC(=O)[C@]3(CC[C@@](C)([C@H]4CC[C@](O)(CC)[C@H](C)O4)O3)O2)[C@H](C)C[C@@H]1C` (stereo partly specified), for which the growth was -17.2% (active).
In the case of `COc1ccc(-c2cc(-c3ccc(Cl)cc3)nc(SCCCCCCC(=O)NO)n2)cc1OC`, the growth was 40.6% (inactive).
With `N#CCc1csc(Cc2ccccc2)n1`, the growth was 117% (inactive).
Same read-out and setting: the figure for `CC(C)(C)OC(=O)CN1CCc2c(sc3ncnc(N/N=C/c4ccccc4Br)c23)C1` is 73.7% (inactive).
Same read-out and setting: then `CC(CN(C)C)Oc1ccccc1NC1=C(Cl)C(=O)C(Nc2ccccc2OC(C)CN(C)C)=C(Cl)C1=O` (stereo unspecified), with -60.7% (active).
As to `Nc1ccn(Cc2nnc(CCC(=O)c3nc4ccccc4[nH]3)o2)c(=O)n1`, the growth is 66.1% (inactive).
In the case of `CC(C)(C)OC(=O)CN1CCc2c(sc3ncnc(N/N=C/c4cccc5ccccc45)c23)C1`, the growth is 54.9% (inactive).
On the same count and under the same terms, then `CCOC(=O)c1cc(C(=O)c2ccc(Cl)cc2)n2ccc(-c3cc[n+](CC(=O)c4ccc(OC)cc4)cc3)cc12`, with 67.8% (inactive).
Same read-out and setting: the figure for `NS(=O)(=O)Oc1ccc(NC(=O)C2CCCCCC2)cc1` is 98.9% (inactive); for `NNC(=O)Oc1c(Cl)cc(Cl)cc1[N+](=O)[O-]` it is 115% (inactive); for `O=C1c2ccccc2C(=O)c2c1ccc(C(Br)Br)c2[N+](=O)[O-]` it is 38.8% (inactive).
As to `COc1ccc(NC(=O)C2CC3C=CC2C3)c([N+](=O)[O-])c1` (stereo unspecified), the growth is 81.9% (inactive).
In the case of `CC[C@@H](C(=O)[C@H](C)[C@H](O)[C@@H](C)[C@H]1O[C@H]([C@@H](CC)C(=O)N(CC)CC)CC[C@H]1C)C1O[C@]2(C=C[C@@H](O)[C@]3(CC[C@@](C)([C@H]4CC[C@](O)(CC)[C@H](C)O4)O3)O2)[C@H](C)C[C@@H]1C` (stereo partly specified), the growth was -26.2% (active).
Consider `COc1cc(-c2nn(-c3cccc(NC(=O)NCCNC(=O)c4cccc(C(F)(F)F)c4)c3)cc2-c2ccncc2)ccc1Cl`, for which the growth is 42.5% (inactive).
Still for that read-out and setting: then `O=C(O)c1cc([N+](=O)[O-])ccc1Oc1ccccc1`, with 65.8% (inactive).
On the same count and under the same terms, then `CCOC(=O)c1cc(C(=O)c2cc(OC)c(OC)c(OC)c2)n2nc(C)ccc12`, with 50.1% (inactive).
`CC[C@@H](C(=O)[C@@H](C)[C@@H](O)[C@H](C)[C@@H]1O[C@@H]([C@@H](CC)C(=O)O)CC[C@@H]1C)C1O[C@]2(C=CC(=O)[C@]3(CC[C@@](C)([C@H]4CC[C@](O)(CC)[C@H](C)O4)O3)O2)[C@H](C)C[C@@H]1C` (stereo partly specified): the growth was 73.5% (inactive).
Same read-out and setting: then `Cc1ccc(S(=O)(=O)N(C)CCCCCC(=O)O)cc1`, with 110% (inactive).
Consider `COc1ccc(C2=Cn3c(CCC(=O)c4nc5ccccc5[nH]4)nnc3SC2)cc1`, for which the growth is 77.5% (inactive).
Regarding `CCCN(CCC)C(=O)[C@H](CC)[C@@H]1CC[C@@H](C)[C@@H]([C@H](C)[C@@H](O)[C@@H](C)C(=O)[C@H](CC)C2O[C@]3(C=C[C@@H](O)[C@]4(CC[C@@](C)([C@H]5CC[C@](O)(CC)[C@H](C)O5)O4)O3)[C@H](C)C[C@@H]2C)O1` (stereo partly specified), the growth is -21.1% (active).
Turning to `OCC1OC(n2cnc3c(NCc4ccco4)ncnc32)C(O)C1O` (stereo unspecified), the growth was -10.8% (active).
Same read-out and setting: then `CC[C@@H](C(=O)[C@H](C)[C@H](O)[C@@H](C)[C@H]1O[C@H]([C@@H](CC)C(=O)O)CC[C@H]1C)C1O[C@]2(C=C[C@@H](O)[C@]3(CC[C@@](C)([C@H]4CC[C@](O)(CC)[C@H](C)O4)O3)O2)[C@H](C)C[C@@H]1C` (stereo partly specified), with 24% (inactive).
Regarding `O=C(/C=C/c1cccc(B(O)O)c1)c1cccc(B(O)O)c1`, the growth was 69.6% (inactive).
With `Cc1ccc(Cl)cc1NC(=O)CCl`, the growth is 92.1% (inactive).
Same read-out and setting: the figure for `COc1cc(/C=C/c2cc(/C=C/c3ccc(O)c(OC)c3)nc(N)n2)ccc1O` is -21.2% (active); for `C/C(=N\O)c1ccc(NC(=O)CSc2nnc(-c3ccccc3)n2-c2ccccc2)cc1` it is 30.1% (inactive); for `O=C(NCCCNS(=O)(=O)c1ccc(Cl)cc1)Nc1ccc(-n2cc(-c3ccncc3)c(-c3ccc(Cl)c(O)c3)n2)cc1` it is 37.3% (inactive).
Consider `CS(=O)(=O)c1nccc(-c2c(-c3cccc(OCCN4CCOCC4)c3)nc3sccn23)n1`, for which the growth was 27.9% (inactive).
Regarding `C=CCSC(CC)(CC)C(=O)NC`, the growth is 106% (inactive).
Regarding `CCn1c(SC/C(=N/O)c2ccccc2)nnc1-c1ccccc1`, the growth was 62.5% (inactive).
The same measure, in the same setting: then `CCN(CC)CCOc1ccc2c(c1O)C(=O)c1ccccc1C2=O`, with 75.3% (inactive); and `CS(=O)(=O)c1nccc(-c2c(-c3cccc(O)c3)nc3sccn23)n1`, with 29.8% (inactive); and `CC(=O)[C@H]1CC[C@]2(C)[C@@H]1CC[C@@H]1[C@@]3(C)CC(CCC#N)(CCC#N)C(=O)C(C)(C)[C@@H]3CC[C@]12C`, with 105% (inactive).
`COc1cc(-c2nn(-c3cccc(NC(=O)CN4CCOCC4)c3)cc2-c2cccnc2)ccc1Cl`: the growth was 50.4% (inactive).
On the same count and under the same terms, the figure for `CNS(=O)(=O)Oc1ccc(-c2sc3cc(OS(=O)(=O)NC)ccc3c2C(=O)c2ccc(OCCN3CCCCC3)cc2)cc1` is 64.2% (inactive); for `Clc1ccc(/C=C2\CCCC3C2=Nc2ccccc2NC3c2ccc(Cl)cc2)cc1` (stereo unspecified) it is 60.6% (inactive).
In the case of `CCOS(=O)(=O)c1c(C(C)C)cc(C(C)C)cc1C(C)C`, the growth is 99.1% (inactive).
On to `COc1cc(/C=C/c2cc(/C=C/c3ccc(O)c(OC)c3)n(C(=O)Nc3ccccc3Cl)n2)ccc1O`, for which the growth was -14.4% (active).

Source of the values: PubChem BioAssay (NCI).
